Data on ten compounds can be found in PubChem BioAssay (NCI).

What all share (test): NCI-60 one-dose screen, 48 h (100 = growth as untreated, 0 = no growth, -100 = all killed)
One assay deals with SR leukemia. As to conditions: 10 µM unless noted.
A further assay has as its system RPMI-8226 leukemia. The note with it: 10 µM.
Another assay deals with OVCAR-5 ovarian. As to conditions: 10 µM.
Another assay has as its system OVCAR-4 ovarian. As to conditions: 10 µM.
The next assay concerns SK-OV-3 ovarian. The note with it: 10 µM.
The next assay concerns IGROV1 ovarian. As to conditions: 10 µM.
In a further assay the test system is NCI/ADR-RES ovarian. As to conditions: 10 µM.
The subject of a further assay is OVCAR-8 ovarian. As to conditions: 10 µM.
The next assay concerns HS 578T breast. The note with it: 10 µM.
In the next assay the test system is OVCAR-3 ovarian. As to conditions: 10 µM.

Values joined by “and” are separate entries in the source; they are usually repeats but may differ in a detail not shown here. Identical values can stand only once. About 83,000 compounds went through this panel and 20% of them were active in at least one assay; those are over-represented in the sample as a whole.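 Assay: single dose, 48 h. Readout: percent growth (0 = no net growth; negative = cell death). Active: <10.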 Active and inactive are the calls of the source.

As to `CCCCCCCCCCCCCCCCCCOCC(COP(=O)([O-])OCC[N+](C)(C)C)OC` (configuration not stated), the growth in the assay on SR leukemia is 48.1% (inactive); in the assay with RPMI-8226 leukemia, 33.1% (inactive); in the assay on OVCAR-5 ovarian, -61.3% (active); in the assay on OVCAR-4 ovarian it was 109% (inactive); in the assay with SK-OV-3 ovarian, 81.8% (inactive); in the assay on IGROV1 ovarian, 11.8% (inactive). For the same compound, the growth with NCI/ADR-RES ovarian is 107% (inactive).
Take `CN1CCN(CCCN2c3ccccc3Sc3ccc(C(F)(F)F)cc32)CC1`: the growth in the assay with SR leukemia is 14.2% (inactive); in the assay on RPMI-8226 leukemia, -7.1% (active); with OVCAR-8 ovarian, 78.2% (inactive); with OVCAR-4 ovarian, 71.2% (inactive); in the assay on SK-OV-3 ovarian, 92.4% (inactive); in the assay on IGROV1 ovarian, 40.7% (inactive). The growth is 60.4% (inactive) with HS 578T breast and 70.8% (inactive) in the assay with NCI/ADR-RES ovarian.
For the compound `C[n+]1c2cc(N)ccc2cc2ccc(N)cc21`, the growth was 5.82% (active) and 0.679% (active) and -0.456% (active) in the assay with SR leukemia; -5.86% (active) and 16.3% (inactive) and -3.49% (active) with OVCAR-5 ovarian; 3.68% (active) [middle of 4 runs] with SK-OV-3 ovarian; 16.7% (inactive) and 36.3% (inactive) and 12.2% (inactive) in the assay with IGROV1 ovarian; 18.2% (inactive) [middle of 4 runs] in the assay with NCI/ADR-RES ovarian.
On to `O=C(Nc1ccc(C(=O)O)c(O)c1)c1ccccc1`, for which the growth is 113% (inactive) and 122% (inactive) in the assay on SR leukemia; 132% (inactive) and 105% (inactive) in the assay with RPMI-8226 leukemia; 97.7% (inactive) and 99.8% (inactive) in the assay with OVCAR-8 ovarian; 93.8% (inactive) and 100% (inactive) with OVCAR-5 ovarian; 108% (inactive) and 112% (inactive) with OVCAR-4 ovarian; 100% (inactive) and 108% (inactive) in the assay with SK-OV-3 ovarian. Also, the growth in the assay with IGROV1 ovarian is 100% (inactive) and 103% (inactive); in the assay with HS 578T breast, 130% (inactive) and 119% (inactive); in the assay with NCI/ADR-RES ovarian it was 84.2% (inactive) and 100% (inactive).
Take `Clc1ccc(/C=C/c2ccccn2)c(Cl)c1`: the growth in the assay with SR leukemia is 80.8% (inactive); in the assay with RPMI-8226 leukemia, 102% (inactive); in the assay with OVCAR-8 ovarian, 101% (inactive); in the assay with OVCAR-5 ovarian, 106% (inactive); in the assay with OVCAR-4 ovarian, 71.2% (inactive); with SK-OV-3 ovarian it was 103% (inactive). The growth is 69.6% (inactive) in the assay on IGROV1 ovarian, 86.3% (inactive) in the assay on HS 578T breast and 109% (inactive) in the assay on NCI/ADR-RES ovarian.
For `COc1cccc2c1C(=O)c1c(O)c3c(c(O)c1C2=O)C[C@@](O)(C(C)=O)C[C@@H]3OC1CC(N)C(O)C(C)O1` (some centres not stated), the growth in the assay with SR leukemia was -25.4% (active); in the assay on RPMI-8226 leukemia, -23.9% (active); with OVCAR-5 ovarian it was -12.3% (active); in the assay on OVCAR-4 ovarian it was -3.17% (active); in the assay with SK-OV-3 ovarian it was 5.5% (active); in the assay on IGROV1 ovarian, -29% (active). Also, the growth with HS 578T breast was -69% (active); with NCI/ADR-RES ovarian, 23.9% (inactive).
As for `CN(C)C(=S)SC(=S)N(C)C`, the growth is 42.6% (inactive) and 52.1% (inactive) in the assay on SR leukemia; 62.7% (inactive) in the assay with RPMI-8226 leukemia; 107% (inactive) and 96.6% (inactive) with OVCAR-8 ovarian; 106% (inactive) and 108% (inactive) in the assay on OVCAR-5 ovarian; 72.9% (inactive) and 32.9% (inactive) in the assay on OVCAR-4 ovarian; 115% (inactive) and 110% (inactive) in the assay with SK-OV-3 ovarian. The growth in the assay with IGROV1 ovarian was 96.2% (inactive) and 94.3% (inactive); in the assay with HS 578T breast it was 106% (inactive) and 102% (inactive); with NCI/ADR-RES ovarian it was 104% (inactive) and 101% (inactive).
As to `O=C1C=C(O)c2ccccc2C1=O.[Ag]`, the growth in the assay with SR leukemia was 103% (inactive); in the assay with RPMI-8226 leukemia, 104% (inactive); in the assay with OVCAR-8 ovarian, 95.4% (inactive); with OVCAR-5 ovarian, 115% (inactive); in the assay on OVCAR-4 ovarian it was 95.4% (inactive); in the assay with SK-OV-3 ovarian it was 137% (inactive). Moreover, the growth with IGROV1 ovarian is 105% (inactive); with HS 578T breast, 96.7% (inactive); with NCI/ADR-RES ovarian, 109% (inactive).
Take `CCCCCC(C)c1ccc(O)c(C)c1` (configuration not stated): the growth in the assay with SR leukemia was 94.3% (inactive); in the assay on OVCAR-8 ovarian it was 102% (inactive); in the assay with OVCAR-5 ovarian it was 102% (inactive); with OVCAR-4 ovarian, 95.5% (inactive); in the assay with SK-OV-3 ovarian it was 106% (inactive); in the assay on IGROV1 ovarian, 117% (inactive). For the same compound, the growth with OVCAR-3 ovarian was 105% (inactive); in the assay with HS 578T breast it was 105% (inactive); in the assay with NCI/ADR-RES ovarian it was 102% (inactive).
As for `Cc1nc(N=C(N)N)nc2ccc3ccccc3c12`, the growth in the assay with RPMI-8226 leukemia was 34.9% (inactive); with OVCAR-8 ovarian, -6.19% (active); in the assay on OVCAR-5 ovarian, 26.8% (inactive); with OVCAR-4 ovarian, -3.65% (active); in the assay on SK-OV-3 ovarian, -5.35% (active); in the assay with IGROV1 ovarian, 7.89% (active). Further, the growth is -32.7% (active) in the assay on OVCAR-3 ovarian, 3.6% (active) with HS 578T breast and 67.6% (inactive) in the assay with NCI/ADR-RES ovarian.
